Measured values from article PMC5540273 (PLoS ONE, 2017).

What was measured:
Conditions in all cases: concentration: 1 μM, replicates: in singlicate; n = 1
[1] = system: CLK2
[2] = system: CLK3
[3] = system: CLK4
[4] = system: CSF1R-autoinhibited
[5] = system: CSF1R
[6] = system: CSK
[7] = system: CSNK1A1L
[8] = system: CSNK1A1
[9] = system: CSNK1D
[10] = system: CSNK1E
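Also: KINOMEscan kinase panel screen.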

SMILES	%Inh [1] [%]	%Inh [2] [%]	%Inh [3] [%]	%Inh [4] [%]	%Inh [5] [%]	%Inh [6] [%]	%Inh [7] [%]	%Inh [8] [%]	%Inh [9] [%]	%Inh [10] [%]
C[C@@H](Oc1cc(-n2cnc3cc(-c4ccnc(NCCS(C)(=O)=O)c4)ccc32)sc1C(N)=O)c1ccccc1Cl [GSK907232]	4	32	47	1	38	0	22	0	0	17
COc1cc(Nc2nccc(-c3c(-c4cccc(NC(=O)c5c(F)cccc5F)c4)nn4ccccc34)n2)cc(OC)c1OC [GSK323521]	0	31	18	0	93	1	15	27	29	43
CNC(=O)c1ccccc1Nc1nc(Nc2ccc(N3CCOCC3)cc2)ncc1Cl.Cl [GSK1576028]	97.1	90	98.8	89	97.5	85	68	30	36	13
CC(=O)Nc1nc2cnc(Nc3cc(NC(=O)c4cccc(C5(C#N)CC5)c4Cl)ccc3C)nc2s1	0	0	10	15	99.4	41	23	0	0	0
COC(=O)Nc1nc2ccc(Oc3ccc(NC(=O)Nc4cc(C(F)(F)F)ccc4F)cc3)cc2n1C.Cl [GW692089]	0	0	0	0	86	0	0	0	0	0
NCCCC(NC(=O)c1cc(Br)c(-c2ccnc3[nH]ccc23)s1)c1ccccc1.O=C(O)C(F)(F)F.O=C(O)C(F)(F)F (stereo not drawn) [GSK1287544]	61	33	45	0	2	0	59	90	82	84
COc1ccc(-c2coc3ccc(-c4nnc(SCc5ccc(OC)c(C(F)(F)F)c5)o4)cc23)cc1	1	0	18	7	0	16	0	0	0	0
Cn1cc(-c2ccc3c(c2)CCN3C(=O)Cc2cccc(Cl)c2)c2c(N)ncnc21 [GSK2606590]	0	13	14	5	97.6	6	13	20	16	63
CN1CCN(CCCNc2nccc(-c3c(-c4ccc(F)cc4)nn4cc(C(F)(F)F)ccc34)n2)CC1 [GW621581]	15	0	22	0	0	0	12	83	90.6	92.9
Nc1ncc(-c2cccnc2)c2scc(-c3ccc4c(c3)CCN4C(=O)Cc3ccccc3)c12 [GSK683281]	0	19	18	5	99.2	23	21	4	13	35
O=C(Nc1ccccc1F)NC1CCN(c2ccnc(Nc3ccc(F)cc3)n2)CC1 [GSK1379800]	0	0	0	46	5	0	27	0	54	60
Nc1n[nH]c2cnc(-c3ccccc3)cc12 [SB-642124]	73	20	64	0	17	0	8	0	12	16
COc1cccc(-c2ccc3c(NC(=O)C4CC4)n[nH]c3n2)c1 [SB-710903]	100	0	20	54	10	0	12	0	18	16
c1ccc(-c2n[nH]cc2Nc2ccnc3ccccc23)nc1 [GW694077]	94.3	25	96.5	29	7	0	20	40	55	63
FC(F)(F)c1ccc(/C=C/c2cncnc2Nc2ccc3[nH]c(Cc4ccccc4)nc3c2)cc1 [GW709199]	0	11	0	0	4	0	36	33	3	28
Cn1cc(-c2[nH]c3cc(NC(=O)[C@H](N)C4CCCCC4)cc4c3c2C=NNC4=O)cn1	16	13	55	49	100	71	3	24	14	11
COc1cc(Nc2nccc(-c3c(-c4cccc(NC(=O)c5c(F)cccc5F)c4)nn4ncccc34)n2)cc(OC)c1OC [GSK327238]	0	0	2	55	100	98.1	7	0	23	94.7
Cc1ccc(C(=O)N2CC[C@@H](O)C2)cc1-n1c(C)cc(OCc2ccc(F)cc2F)c(Br)c1=O	0	0	0	0	75	0	0	0	0	0
Cc1cccc(NC(=O)Nc2ccc(Oc3ncnc4ccn(C)c34)cc2)c1	0	0	8	48	99.9	0	0	0	0	11
CC(C)(C)c1ccc2nccc(Nc3cccc(O)c3)c2c1 [GW856795]	0	0	0	54	12	0	0	26	0	0
c1ccc(-c2cnc3nccnn23)cc1 [AH20685]	0	0	11	14	0	0	0	0	11	0
O=C(Nc1cccc(-c2nn3ccccc3c2-c2ccnc(Nc3cccc(C(F)(F)F)c3)n2)c1)c1c(F)cccc1F [GSK292658]	0	0	8	0	89	31	5	16	2	46
Cl.Cl.NCC(C(=O)Nc1cc(Br)c(-c2ccnc3[nH]ccc23)s1)c1ccccc1 (stereo not drawn) [GSK1269851]	100	39	61	0	28	0	19	0	35	28

SMILES	%Inh [1] [%]	%Inh [2] [%]	%Inh [3] [%]	%Inh [4] [%]	%Inh [5] [%]	%Inh [6] [%]	%Inh [7] [%]	%Inh [8] [%]	%Inh [9] [%]	%Inh [10] [%]
Cl.Cl.NCC(NCc1ccc(-c2ccnc3[nH]ccc23)s1)c1ccccc1 (stereo not drawn) [GSK1321565]	43	45	88	19	50	0	16	10	26	64
CN(C)Cc1ccc(-c2ccc3c(Nc4ccc(Oc5ccccn5)cc4)ccnc3c2)o1 [GW567148]	0	12	0	11	38	82	9	0	0	23
CN(C)S(=O)(=O)c1cc(-c2ccc3nccc(-c4cccc(S(N)(=O)=O)c4)c3c2)cnc1N [GSK1669921]	86	21	54	0	7	0	14	49	0	33
Cl.c1ccc(-c2ccc3c(Nc4ccc5[nH]ccc5c4)ccnc3c2)nc1 [GW440138]	0	8	19	36	75	0	0	0	13	27
COc1ccc(CNC(=O)NC2CCN(c3ccnc(Nc4ccc(F)cc4)n3)CC2)cc1 [GSK1379788]	0	11	0	19	8	0	9	0	42	63
COc1cccc(C2=C(Nc3ccc(Cl)c(C(=O)O)c3)C(=O)NC2=O)c1 [SB-390769]	6	0	17	13	0	0	5	0	8	13
CC(=O)N1CCN(c2ccc(Nc3nccc(-c4sc(C(C)C)nc4-c4cccc(NS(=O)(=O)c5cccc(Cl)c5)c4)n3)cn2)CC1 [GSK1660437]	0	0	17	0	36	95.4	0	23	0	0
Cl.c1ccc(-c2ccc3c(Nc4ccc5[nH]ncc5c4)ccnc3c2)nc1 [GW440137]	67	12	21	0	27	0	0	0	27	41
CCn1c(-c2nonc2N)nc2c(C#CC(C)(C)O)nc(OC[C@H](N)c3ccccc3)cc21 [GSK943949]	0	15	8	0	35	0	0	7	0	15
COC(=O)Nc1nc2cc(Oc3ccc(NC(=O)Nc4cc(C(F)(F)F)ccc4F)cn3)ccc2[nH]1.Cl.Cl [GW681170]	8	0	61	0	67	0	0	0	6	0
c1ccc(Oc2ccc(Nc3ccnc4cc(-c5ccc(CNCCN6CCOCC6)o5)ccc34)cc2)nc1 [GW567145]	0	0	0	40	68	77	0	0	0	0
Nc1ncc(-c2ccc3nccc(-c4ccncc4)c3c2)cc1S(=O)(=O)N1CCOCC1 [GSK1627798]	72	55	54	0	3	0	7	3	37	42
Fc1ccc(-c2ncn(C3CCNCC3)c2-c2ccnc(Oc3ccc(-c4ccccc4)cc3)n2)cc1 [SB-245391]	11	32	0	8	12	14	71	93.9	96.2	99.5
O=C(Nc1cccc(-c2nn3ncccc3c2-c2ccnc(Nc3ccccc3)n2)c1)c1c(F)cccc1F [GSK198271]	0	25	8	17	99.7	97.5	2	0	20	85
O=C(Nc1n[nH]c2cc(-c3ccoc3)ccc12)C1CC1 [SB-738481]	73	13	9	0	2	0	5	0	2	0
COc1cc(Nc2nccc(N3CCC(NC(=O)Nc4cccc(C(C)=O)c4)C3)n2)cc(OC)c1OC (stereo not drawn) [GSK1379753]	0	11	0	0	31	0	0	0	3	18
CSc1cccc2c(-c3ccncn3)c(-c3ccc(F)cc3)nn12 [GW514786]	0	11	13	21	0	0	21	61	84	69
CCc1ccc(-c2ccc3c(c2)-c2c(cnn2C)S(=O)(=O)N3C)cc1	13	0	10	9	3	0	0	0	0	1
Oc1cc(Nc2ccnc3cc(I)ccc23)ccc1F [GW552771]	51	0	9	23	23	0	16	0	20	16
O=C(O)C(F)(F)F.O=C(O)C(F)(F)F.O=c1[nH]ccc2nc(N[C@@H]3CCCNC3)nc(Nc3ccc(S(=O)(=O)N4CCOCC4)cc3)c12 [GSK2177277]	98.9	41	79	83	99.9	51	99.7	99.9	98.7	99.9
CCCCc1nn2ncccc2c1-c1ccnc(Nc2ccc(N3CCN(C)CC3)cc2)n1 [GW684941]	3	0	0	73	99.9	7	46	93.1	90.9	99.4
O=C(NC1CCN(c2ccnc(Nc3ccc(F)cc3)n2)C1)c1cc2ccccc2s1 (stereo not drawn) [GSK1379716]	0	14	30	3	2	0	11	0	0	28
